Data on 32 molecules can be found in PubChem BioAssay AID1209 (Sanford-Burnham Center for Chemical Genomics, 2008).

Out of some 190,000 compounds screened, about 810 (0.43%) were called active. Cut-off read from the data, not from the text of the source: active = inhibition above about 50%; inactive = the rest. Only a selection was taken, and actives are over-represented in it overall.

Sequence of Mannose-6-phosphate isomerase (Homo sapiens) (P34949 whole entry, looked up): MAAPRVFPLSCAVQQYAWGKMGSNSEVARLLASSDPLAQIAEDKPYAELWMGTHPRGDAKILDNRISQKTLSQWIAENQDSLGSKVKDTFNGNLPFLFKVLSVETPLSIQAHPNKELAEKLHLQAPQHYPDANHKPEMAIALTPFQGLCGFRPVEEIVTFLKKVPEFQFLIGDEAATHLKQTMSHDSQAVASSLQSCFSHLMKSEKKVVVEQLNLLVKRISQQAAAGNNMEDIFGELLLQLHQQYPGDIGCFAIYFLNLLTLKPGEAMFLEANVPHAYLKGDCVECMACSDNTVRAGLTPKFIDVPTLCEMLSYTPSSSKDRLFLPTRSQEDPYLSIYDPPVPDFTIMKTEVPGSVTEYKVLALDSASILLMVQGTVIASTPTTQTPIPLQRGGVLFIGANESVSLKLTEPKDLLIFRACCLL

The test has as its target Mannose-6-phosphate isomerase (Homo sapiens) (UniProt P34949). Description: inhibitors of human PMI, primary screen, biochemical, fluorescence intensity, coupled assay (AID 1209).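 Note: plate controls were DMSO vehicle for no effect and wells lacking substrate for full effect.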 As to conditions: purified PMI enzyme, at 20 µM, hits give high values.
As usually defined, the inhibition is the drop in the measured response relative to a control, in per cent. Turning to `CCN(CC)S(=O)(=O)c1ccc(C(=O)NCc2n[nH]c(=S)n2Cc2ccccc2)cc1`, the inhibition was 10.2% (inactive).

With `C/C(=N\NC(=O)COc1ccc(C(C)(C)C)cc1)c1ccc2c(c1)OCCO2`, the inhibition was 19% (inactive).

With `COc1ccc(N(CC(=O)N/N=C/c2ccc(-c3ccc([N+](=O)[O-])cc3)o2)S(=O)(=O)c2ccc(C)cc2)cc1`, the inhibition is -2.3% (inactive).

`COc1ccc(C)cc1NC(=O)C(Sc1nnc2ccccn12)c1ccccc1` (configuration not stated): the inhibition was -1% (inactive).

Turning to `COCCN1C(=O)Cc2c1nc(N)c1c(N)nc(N3CCN(c4ccc(F)cc4)CC3)c(C#N)c21`, the inhibition was 40.2% (inactive).

For the molecule `Oc1ccc(/C=N/NC(=S)Nc2cccnc2)cc1O`, the inhibition is 43.5% (inactive).

On to `CC1CCC(NC(=O)Cn2ncc3ccccc32)CC1` (configuration not stated), for which the inhibition is 8.4% (inactive).

In the case of `Cn1c(SCC(=O)N2CCN(c3ccccc3)CC2)nnc1-c1ccco1`, the inhibition is 4.2% (inactive).

Take `CCN1C(=O)/C(=C2\SC(=S)N(c3c(C)n(C)n(-c4ccccc4)c3=O)C2=O)c2ccccc21`: the inhibition was 14.5% (inactive).

As for `COc1ccc(-c2nn[nH]n2)cc1OC`, the inhibition is -5% (inactive).

Turning to `O=[N+]([O-])c1cccc(-c2cn(-c3ccccc3)c(=S)[nH]2)c1`, the inhibition is -9.5% (inactive).

For `COc1ccc(C(=O)C[N+]2(C)CCOCC2)cc1`, the inhibition was 81.3% (active).

With `COCCN=c1scc(-c2ccco2)n1/N=C/c1ccc(O)c(O)c1O`, the inhibition was 69.7% (active).

For `Cc1ccc(S(=O)(=O)ON=C2CCN(S(=O)(=O)c3ccccc3)CC2)cc1`, the inhibition was 8% (inactive).

With `COc1cc(OC)c(Cl)cc1N`, the inhibition is 9.7% (inactive).

For `Cn1c(SCC(=O)C(C)(C)C)nnc1-c1ccncc1`, the inhibition was 6% (inactive).

For the molecule `Cn1c(N)c(C(=O)NCc2ccccc2)sc1=S`, the inhibition is 12.3% (inactive).

Take `Oc1c(Br)cc(C2N=C(c3ccccc3Cl)NO2)cc1Br` (configuration not stated): the inhibition was 0.3% (inactive).

For the molecule `COc1cc(-c2nnc(SCc3ccccc3Cl)o2)cc(OC)c1OC`, the inhibition is 23.4% (inactive).

Consider `C=CCn1c(SC/C=C/c2ccccc2)nnc1-c1sc(N)nc1C`, for which the inhibition was 13.7% (inactive).

Consider `CCOC(=O)Cc1csc(NC(=O)C(C)(C)CC)n1`, for which the inhibition was -7.2% (inactive).

Take `COc1ccc(NS(=O)(=O)c2ccc(OCC(=O)N3CCOCC3)cc2)cc1`: the inhibition was 10.6% (inactive).

`O=C(c1cnc2sccn2c1=O)N(Cc1ccccc1)c1ccccn1`: the inhibition is 14.3% (inactive).

Consider `COc1ccccc1NS(=O)(=O)c1cc(N)ccc1N1CCCCC1`, for which the inhibition is 67.5% (active).

Take `COCC(=O)N(C)c1nnc(-c2ccccn2)s1`: the inhibition was 102% (active).

Regarding `COc1ccc(OCc2nnc(SCC(=O)N(C)Cc3ccccc3)n2N)cc1`, the inhibition was 50.1% (active).

Consider `COc1ccc(-c2csc(Nc3ccc(C)cn3)n2)cc1OC`, for which the inhibition was 7.7% (inactive).

Consider `Cc1cc(-c2nsc(=O)o2)c(S(C)(=O)=O)s1`, for which the inhibition was 53.2% (active).

Take `O=C(CSc1nc2ccc(S(=O)(=O)N3CCOCC3)cc2[nH]1)N1CCOCC1`: the inhibition is 66% (active).

`Cc1cc(N/N=C/c2ccc(Cl)cc2Cl)nc(NCc2ccccc2)n1`: the inhibition was 20.3% (inactive).

For `O=S(=O)(Nc1ccc(N2CCCCC2)cc1)c1ccccc1`, the inhibition is 17% (inactive).

Consider `c1cc2c3c(cccc3c1)C(N1CCCCC1)=N2`, for which the inhibition is 33.9% (inactive).
